Measured values reported in PubChem BioAssay AID1159580 (chemical genetic matrix, 2015).
Where “and” joins values, the source holds several entries; their conditions need not be identical. Equal entries are not always repeated. About 2,000 (36%) of roughly 5,500 compounds were called active. Roughly 18% stayed inconclusive and do not appear here. Cut-off read from the data, not from the text of the source: active = normalized growth mostly below about 0.91 (no sharp cut-off); inconclusive = no clear call, values can overlap the other calls; inactive = mostly above about 0.92. The list shows a part of the results.

Test: chemical genetic growth profiling, strain panel (AID 1159580);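 note: tested at 20 µM; growth read once vehicle control cultures reached saturation at 30 °C; 1 = growth at the plate median or of vehicle wells; lower values mean less growth of the strain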
Conditions: S. cerevisiae deletion strains, growth OD

Measured: normalized growth

COc1c2ccoc2cc2oc(=O)ccc12
inactive: locus YAL021C, strain ccr4, active compounds read low 0.957 | locus YAL026C, strain drs2, active compounds read low 0.936 | locus YAL030W, strain snc1, active compounds read low 0.993 | locus YBL061C, strain skt5, active compounds read low 0.971 | locus YBR021W, strain FUR4, active compounds read low 1.1 | locus YBR023C, strain chs3, active compounds read low 0.968 | locus YBR171W, strain sec66, active compounds read low 0.954 | locus YBR229C, strain ROT2, active compounds read low 0.967 | locus YBR279W, strain paf1, active compounds read low 0.974 | locus YCL011C, strain gbp2, active compounds read low 0.942 | locus YCL016C, strain dcc1, active compounds read low 0.959 | locus YCL061C, strain MRC1, active compounds read low 0.97 | locus YCL069W, strain vba3, active compounds read low 0.968 | locus YCR088W, strain abp1, active compounds read low 0.987 | locus YDL005C, strain med2, active compounds read low 0.996 | locus YDL040C, strain nat1, active compounds read low 0.992 | locus YDL185W, strain tfp1, active compounds read low 0.911 | locus YDR001C, strain nth1, active compounds read low 0.976 | locus YDR069C, strain doa4, active compounds read low 0.96 | locus YDR159W, strain sac3, active compounds read low 1.04 | locus YDR297W, strain sur2, active compounds read low 0.99 | locus YDR335W, strain msn5, active compounds read low 0.953 | locus YDR392W, strain spt3, active compounds read low 0.761 | locus YEL003W, strain gim4, active compounds read low 0.96 | locus YEL037C, strain rad23, active compounds read low 0.942 | locus YEL061C, strain CIN8 (second series), active compounds read low 0.958 | locus YER015W, strain faa2, active compounds read low 0.981 | locus YER016W, strain bim1, active compounds read low 0.973 | locus YER111C, strain swi4, active compounds read low 0.975 | locus YFR010W, strain ubp6, active compounds read low 0.936 | locus YGL167C, strain pmr1, active compounds read low 0.981 | locus YGL173C, strain kem1, active compounds read low 0.96 | locus YGL227W, strain vid30, active compounds read low 0.976 | locus YGL240W, strain doc1, active compounds read low 0.896 | locus YGR229C, strain SMI1, active compounds read low 0.839 | locus YHR013C, strain ard1, active compounds read low 0.856 | locus YHR027C, strain rpn1, active compounds read low 0.983 | locus YIL073C, strain SPO22, active compounds read low 0.757 | locus YJL092W, strain hpr5, active compounds read low 0.976 | locus YJL095W, strain BCK1 (second series), active compounds read low 0.966 | locus YJL115W, strain asf1, active compounds read low 0.967 | locus YJL129C, strain trk1, active compounds read low 1.09 | locus YJL134W, strain LCB3, active compounds read low 0.957 | locus YJL154C, strain vps35, active compounds read low 0.977 | locus YJL164C, strain tpk1, active compounds read low 0.937 | locus YJL166W, strain qcr8, active compounds read low 0.91 | locus YJL168C, strain set2, active compounds read low 0.958 | locus YJL187C, strain SWE1, active compounds read low 1 | locus YJR066W, strain TOR1, active compounds read low 0.829 | locus YKL009W, strain mrt4, active compounds read low 0.914 | locus YKL068W, active compounds read low 0.973 | locus YKR026C, strain gcn3, active compounds read low 0.951 | locus YKR091W, strain srl3, active compounds read low 0.996 | locus YLL001W, strain dnm1, active compounds read low 0.977 | locus YLL026W, active compounds read low 0.98 | locus YLL041C, strain sdh2, active compounds read low 0.992 | locus YLR027C, strain aat2, active compounds read low 0.971 | locus YLR039C, strain RIC1, active compounds read low 0.906 | locus YLR102C, strain apc9, active compounds read low 0.929 | locus YLR113W, strain HOG1, active compounds read low 0.948 | locus YLR221C, strain rsa3, active compounds read low 0.941 | locus YLR258W, strain gsy2, active compounds read low 0.975 | locus YLR262C, strain YPT6 (second series), active compounds read low 1.09 | locus YLR320W, strain mms22, active compounds read low 0.887 | locus YLR342W, strain FKS1, active compounds read low 1.01 | locus YLR357W, strain rsc2, active compounds read low 1.13 | locus YLR370C, strain arc18, active compounds read low 0.969 | locus YLR384C, strain iki3, active compounds read low 0.956 | locus YMR058W, strain fet3, active compounds read low 0.953 | locus YMR125W, strain sto1, active compounds read low 1.03 | locus YMR129W, active compounds read low 0.977 | locus YMR205C, strain PFK2, active compounds read low 1.03 | locus YMR231W, strain pep5, active compounds read low 0.983 | locus YMR307W, strain GAS1, active compounds read low 0.974 | locus YNL071W, strain lat1, active compounds read low 0.972 | locus YNL183C, strain NPR1, active compounds read low 0.858 | locus YNL209W, strain ssb2, active compounds read low 0.976 | locus YNL322C, strain KRE1 (second series), active compounds read low 1.02 | locus YNR049C, strain mso1, active compounds read low 0.991 | locus YOL012C, strain htz1 0.31 | locus YOR070C, strain gyp1, active compounds read low 0.979 | locus YOR080W, strain dia2, active compounds read low 0.979 | locus YOR265W, strain rbl2, active compounds read low 0.989 | locus YOR290C, strain snf2, active compounds read low 0.877 | locus YOR316C, strain cot1, active compounds read low 0.975 | locus YPL078C, strain atp4, active compounds read low 0.893 | locus YPL240C, strain hsp82, active compounds read low 0.973 | locus YPL256C, strain CLN2, active compounds read low 0.907 | locus YPR119W, strain clb2, active compounds read low 0.964 | locus YPR141C, strain kar3, active compounds read low 0.997
active: locus YBR009C, strain hhf1, active compounds read low 0.886 | locus YBR231C, strain swc5, active compounds read low 0.872 | locus YCL029C, strain bik1, active compounds read low 0.647 | locus YDL035C, strain GPR1, active compounds read low 0.734 | locus YDL074C, strain BRE1, active compounds read low 0.544 | locus YDL101C, strain DUN1, active compounds read low 0.613 | locus YDL134C, strain PPH21, active compounds read low 0.703 | locus YDL192W, strain arf1, active compounds read low 0.674 | locus YDR101C, strain arx1, active compounds read low 0.741 | locus YDR137W, strain rgp1, active compounds read low 1.16 [resistant] | locus YDR162C, strain NBP2, active compounds read low 0.617 | locus YDR195W, strain ref2 1.38 [resistant] | locus YDR318W, strain mcm21, active compounds read low 0.699 | locus YDR388W, active compounds read low 0.814 | locus YDR502C, strain sam2, active compounds read low 0.791 | locus YER110C, active compounds read low 0.863 | locus YER155C, strain BEM2 (second series), active compounds read low 0.653 | locus YER155C, strain BEM2, active compounds read low 0.904 | locus YER167W, strain BCK2, active compounds read low 0.885 | locus YGL078C, strain dbp3, active compounds read low 0.91 | locus YGL086W, strain mad1, active compounds read low 0.719 | locus YGL248W, strain PDE1, active compounds read low 0.718 | locus YGL253W, strain hxk2, active compounds read low 0.903 | locus YGR078C, strain PAC10, active compounds read low 0.706 | locus YGR135W, strain pre9, active compounds read low 0.688 | locus YGR252W, strain gcn5, active compounds read low 0.554 | locus YHR030C, strain SLT2, active compounds read low 0.729 and 0.802 | locus YHR079C, strain IRE1 (second series), active compounds read low 0.854 | locus YHR079C, strain IRE1, active compounds read low 0.801 | locus YHR094C, strain hxt1, active compounds read low 0.922 | locus YHR129C, strain ARP1, active compounds read low 0.863 | locus YHR142W, strain chs7, active compounds read low 0.826 | locus YHR200W, strain rpn10, active compounds read low 0.636 | locus YIL066C, strain RNR3, active compounds read low 0.805 | locus YIL125W, strain kgd1, active compounds read low 0.869 | locus YIR030C, strain dcg1, active compounds read low 0.818 | locus YJL095W, strain BCK1, active compounds read low 0.337 and 0.817 | locus YJL187C, strain SWE1 (second series), active compounds read low 0.766 | locus YKL085W, strain MDH1 (second series), active compounds read low 0.915 | locus YKL085W, strain MDH1, active compounds read low 0.915 | locus YKL160W, strain elf1, active compounds read low 0.902 | locus YKL190W, strain CNB1, active compounds read low 0.898 | locus YKR001C, strain vps1, active compounds read low 0.44 | locus YLR058C, strain SHM2, active compounds read low 0.783 | locus YLR268W, strain sec22, active compounds read low 0.71 | locus YLR371W, strain rom2, active compounds read low 0.573 | locus YLR418C, strain cdc73, active compounds read low 0.494 | locus YML016C, strain PPZ1, active compounds read low 0.809 | locus YML032C, strain rad52, active compounds read low 0.411 | locus YML120C, strain ndi1, active compounds read low 0.901 | locus YML124C, strain tub3, active compounds read low 0.872 | locus YMR078C, strain ctf18, active compounds read low 0.878 | locus YMR223W, strain ubp8, active compounds read low 0.764 | locus YNL067W, strain RPL9B, active compounds read low 0.791 | locus YNL233W, strain BNI4, active compounds read low 0.74 | locus YNL248C, strain rpa49, active compounds read low 0.575 | locus YNL250W, strain rad50, active compounds read low 0.856 | locus YNL271C, strain bni1, active compounds read low 0.858 | locus YNL298W, strain CLA4, active compounds read low 0.77 | locus YNL307C, strain MCK1, active compounds read low 0.666 | locus YNR052C, strain pop2, active compounds read low 0.737 | locus YOL006C, strain TOP1, active compounds read low 0.419 | locus YOL147C, strain pex11, active compounds read low 0.757 | locus YOR001W, strain rrp6, active compounds read low 0.87 | locus YOR061W, strain CKA2, active compounds read low 0.872 | locus YOR069W, strain VPS5, active compounds read low 0.852 | locus YOR083W, strain WHI5, active compounds read low 0.799 | locus YOR106W, strain vam3, active compounds read low 0.854 | locus YOR136W, strain idh2, active compounds read low 0.888 | locus YOR144C, strain elg1, active compounds read low 0.852 | locus YOR184W, strain ser1, active compounds read low 0.46 | locus YOR231W, strain MKK1, active compounds read low 0.83 | locus YOR270C, strain vph1, active compounds read low 0.751 | locus YPL051W, strain arl3, active compounds read low 0.91 | locus YPL106C, strain sse1, active compounds read low 0.78 | locus YPR163C, strain tif3, active compounds read low 0.672 | locus YPR167C, strain met16, active compounds read low 0.775 | strain wtn01, active compounds read low 0.731
